These results are taken from paper PMC5540273 (PLoS ONE, 2017).

Some results are limits rather than exact numbers.
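Further: kd values determined as follow-up on hits from a single-replicate KINOMEscan panel screen.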

In one experiment the test system is ADCK4.
On to `Cl.Oc1ccc(-c2nc(-c3ccccc3)[nH]c2-c2ccncc2)cc1` [SB-428218], for which the dissociation constant (Kd) (as a rule, the concentration at which binding is half-saturated) was above 10 µM.

`CCn1c(-c2cccnc2O)nc2cnccc21` [SB-736715] gave a Kd above 10 µM. Compound `Cc1cc(NCC(c2ccccc2)c2ccccc2)nc(NCc2ccc(C(F)(F)F)cc2)n1` [GW497681] yielded a Kd of 2.3 µM.

The next experiment has as its system AURKA.
On to `Clc1cc(Cl)cc(Nc2ccnc(Nc3cc(Cl)cc(Cl)c3)n2)c1` [GSK175726], for which the dissociation constant Kd is above 10 µM. Same read-out and setting: the result for `COc1ccccc1CNC(=O)c1cc(C(=O)c2ccccc2C)c[nH]1` [GSK364507] reads above 10 µM. On the same count and under the same terms, the result for `Fc1cc(Cl)ccc1Nc1ccnc2cc(-c3ccc(CN4CCCCC4)o3)ccc12` [GW560116] reads above 10 µM; that for `COc1cc(Nc2nccc(N3CCC(NC(=O)Nc4cc(C)ccc4C)C3)n2)cc(OC)c1OC` (stereo not shown) [GSK1379762], 1.1 µM. `Nc1ncnc2[nH]c(-c3ccccc3)nc12` [AH5015]: the Kd is above 10 µM.

The compound `COc1cc2ncnc(Nc3ccc4nc(-c5ccccc5)[nH]c4c3)c2cc1OC.Cl` [GW282450] yielded a Kd of 2.3 µM. Same read-out and setting: the result for `C[C@@H]1CCCCN1c1cc(-c2ccc3c(N)n[nH]c3c2)nc(N)n1` [GSK2258759] reads above 10 µM.
